According to PubChem BioAssay AID1986 (Sanford-Burnham Center for Chemical Genomics, 2009):
Among all 290,000 compounds or so, about 890 (0.31%) were called active. Cut-off read from the data, not from the text of the source: active = inhibition mostly above about 52% (no sharp cut-off); inactive = mostly below about 76%. For the sample, actives were picked, then their nearest neighbours and some compounds at random.

Assay: inhibitors of HIV fusion peptide binding, primary screen, biochemical, uHTS, fluorescence dequenching (AID 1986)
Settings: cell-free peptide binding, 30 min, stronger effect = higher value
[1] = measured here: repeat confirmation average inhibition, at 18.6 µM

| Structure (SMILES) | inhibition (at 20 µM) | inhibition [1] [%] |
| --- | --- | --- |
| COc1cccc(NC(=O)N(C2CCCCC2)C(C)c2cccs2)c1 (stereo not drawn) | -4.1% (inactive) | – |
| C=CCn1cc(/C=C/c2cc[n+](C)cc2)c2ccccc21 | 185% (inactive) | – |
| Cc1ccc2nc(/C(C#N)=C\c3ccc(N4CCOCC4)o3)[nH]c2c1 | 28% (inactive) | – |
| O=C(NCCCCc1ccccc1)C1CCCC1 | -0.4% (inactive) | – |
| O=C(Nc1ccc(Cl)cc1F)C1CCN(S(=O)(=O)c2cccnc2)CC1 | -1.9% (inactive) | – |
| O=C(O)C(c1ccccc1)N1C(=O)/C(=C\c2ccc(-c3cccc(Cl)c3)o2)SC1=S (stereo not drawn) | 91.2% (active) | 120 |
| Cc1occc1-c1nnc(SCC(=O)N2CCN(c3ccccc3F)CC2)n1C | 0.2% (inactive) | – |
| COc1cc(C(=O)Oc2cc(C)[nH]c(=O)c2[N+](=O)[O-])cc(OC)c1OC | 0.4% (inactive) | – |
| COc1ccc(CCn2c(=N)c(S(=O)(=O)c3ccc(Cl)cc3)cc3c(=O)n4ccccc4nc32)cc1 | 195% (inactive) | – |
| O=C(NCC1CCCO1)c1ccc(CNS(=O)(=O)c2cccc(Cl)c2)cc1 (stereo not drawn) | -0.3% (inactive) | – |
| COc1ccc(/C=C/C(=O)NC(=S)Nc2ccccc2)cc1OC | 1.5% (inactive) | – |
| CC1CCN(S(=O)(=O)c2ccc(C(=O)OC(C)C(=O)NC3CCCCC3C)cc2)CC1 (stereo not drawn) | 20% (inactive) | – |
| O=C(/C=C/c1ccco1)Nc1cccc(NC(=O)/C=C/c2ccco2)n1 | 93.3% (inactive) | 1.5 |
| Cc1onc(-c2c(F)cccc2Cl)c1C(=O)OCC(=O)NC(N)=O | -0.8% (inactive) | – |
| Cc1ccc2c(c1)N(CCC(=O)NCCCOC(C)C)C(=O)C(C)O2 (stereo not drawn) | -1.1% (inactive) | – |
| N#C/C(=C\c1ccccc1OCc1ccc(C(=O)O)cc1)c1ccccc1 | 19.1% (inactive) | – |
| CCOCCCNC(=O)c1cc2c(=O)n3cccc(C)c3nc2s1 | -1.3% (inactive) | – |
| CC1=C(C(=O)Nc2ccccn2)C(c2ccccc2)n2ncnc2N1 (stereo not drawn) | -2.7% (inactive) | – |
| N#CC(C#N)=Cc1ccc(OCC(=O)N2CCOCC2)cc1 | 0.6% (inactive) | – |
| COC(=O)c1ccc(COc2ccccc2/C=N/Nc2cccc(C(=O)O)c2)cc1 | 37% (inactive) | – |
| Cc1ccc(-c2nn(-c3ccccc3)cc2/C=C/C(=O)O)o1 | 5.9% (inactive) | – |
| C[n+]1cc(C(=O)N2CCCCC2)ccc1/C=C/c1c[nH]c2ccccc12 | 148% (inactive) | – |
| O=c1/c(=C/c2ccc(O)c([N+](=O)[O-])c2)sc2nc3ccccc3n12 | 50.3% (active) | – |
| c1ccc(C2=Nc3c(ccc4ccccc34)C(c3ccncc3)=NN2)cc1 | -3% (inactive) | – |

| Structure (SMILES) | inhibition (at 20 µM) | inhibition [1] [%] |
| --- | --- | --- |
| Cc1cc(-c2csc(NC(=O)c3ccc(C#N)cc3)n2)c(C)n1Cc1ccco1 | 56.1% (active) | – |
| CC(C)Cc1ccc(CN2CCCC(NC(=O)CCN3CCCO3)C2)cc1 (stereo not drawn) | -1.9% (inactive) | – |
| CN(C)c1ccc(/C=C/c2nc3ccccc3s2)cc1 | 3.1% (inactive) | – |
| Cc1ccc(CN2CCC(n3nccc3NC(=O)C3CCOC3)CC2)cc1C (stereo not drawn) | -0.8% (inactive) | – |
| COc1cc(/C=C(/C#N)c2nc(-c3cc4ccccc4oc3=O)cs2)cc([N+](=O)[O-])c1O | 66.8% (active) | – |
| Cc1c(C)n(Cc2ccc(F)cc2)c2ccc(C(=O)NCCN3CCOCC3)cc12 | -1.7% (inactive) | – |
| COc1cc([N+](=O)[O-])ccc1NC(=O)NCc1ccccn1 | -3.2% (inactive) | – |
| O=C(OCCN1C(=O)c2cccc3c(N4CCOCC4)ccc(c23)C1=O)c1ccc(Cl)cc1Cl | 151% (inactive) | – |
| O=C(O)c1ccc(-c2nc3ccccc3s2)o1 | 1.8% (inactive) | – |
| O=C(O)C(c1ccccc1)N1C(=O)/C(=C\c2ccc(-c3ccccc3Cl)o2)SC1=S (stereo not drawn) | 94.5% (active) | 110 |
| Cc1ccc(N/N=C/c2ccc3c(c2)OCCO3)cc1Cl | 2.7% (inactive) | – |
| Cc1ccc(OCC(=O)N/N=C\c2ccc(-c3cccc(C(=O)O)c3)o2)c(C)c1 | 56.8% (active) | – |
| CN(/C=C/C(=C/C=[N+](C)c1ccccc1)OCCCS(=O)(=O)[O-])c1ccccc1 | 71.6% (active) | – |
| Cc1cc(Nc2ccccc2)n(C(=O)c2ccccc2)n1 | -3% (inactive) | – |
| CCCOc1ccc2c(CC)cc(=O)oc2c1C | -0.2% (inactive) | – |
| CCCCC(CCC(=O)O)(C(=O)OCC)c1csc(Nc2ccc(C)cc2)n1 (stereo not drawn) | 13.4% (inactive) | – |
| COc1cc(/C=C2/C(=N)N3C(=NC2=O)SN=C3S(C)(=O)=O)ccc1OS(=O)(=O)c1ccc(C)cc1 | 72.4% (active) | – |
| Cc1ccc(CNCc2ccc3c(c2)OCO3)cc1 | 2.9% (inactive) | – |
| O=c1cc2c(=O)oc3cc(O)c(O)oc3c2c(O)c1O | 44.6% (inactive) | – |
| CN(C)c1cccc2c(/C=N/O)ccc(N(C)C)c12 | -1.6% (inactive) | – |
| COCCN(C(=O)C1CCC1)c1nnc(-c2cccnc2)s1 | -0.2% (inactive) | – |
| N#CC1=C(N)OC2=C(CC/C2=C\c2ccc(F)cc2)C1c1ccc(F)cc1 (stereo not drawn) | 73.8% (inactive) | 40.5 |
| CN1CCN(C(=O)CCN2C(=O)c3ccccc3C2=O)CC1 | -0.4% (inactive) | – |
| COc1cc(/C=C2/C(=O)NN(c3cccc(Cl)c3)C2=O)cc(Br)c1O | 102% (active) | 95.1 |

| Structure (SMILES) | inhibition (at 20 µM) | inhibition [1] [%] |
| --- | --- | --- |
| CCOC(=O)/C(C#N)=C\c1ccc(N2CCN(C/C=C/c3ccccc3)CC2)cc1 | 117% (active) | – |
| CC(C)NC(=O)/C(C#N)=C\c1ccc(N(C)C)c(Br)c1 | 0.3% (inactive) | – |
| COC(=O)c1cc(C(=O)c2ccc(Cl)cc2)n2c(=O)/c(=C\N(C)C)sc12 | 97.1% (active) | 68.7 |
| c1ccc2c(c1)nc(CN1CCOCC1)n1c3ccccc3nc21 | 2.2% (inactive) | – |
| NC(=O)CSc1nc(C23CC4CC(CC(C4)C2)C3)nc2ccccc12 | -1.1% (inactive) | – |
| COc1ccc(NC(=O)CSc2nncc3ccccc23)cc1 | -1.5% (inactive) | – |
| COc1ccc(CC(NC(C)=O)C(=O)N2CCN(C(=O)N(C(C)C)C(C)C)CC2)cc1 (stereo not drawn) | -0.1% (inactive) | – |
| CCOC(=O)c1nc(S(C)(=O)=O)ncc1N1CCOCC1 | -2.9% (inactive) | – |
| O=C(O)CC(C(=O)O)N1C(=O)/C(=C/C=C/c2ccco2)SC1=S (stereo not drawn) | 65.6% (inactive) | 23.1 |
| O=C1C(c2cc(=O)c3ccccc3[nH]2)=C(O)c2ccccc21 | -2.1% (inactive) | – |
| C=CCNCCCCOc1ccccc1-c1ccccc1 | -2% (inactive) | – |
| O=C(Cn1cnc2c(nnn2-c2ccccc2)c1=O)NCCc1ccccc1 | 1.1% (inactive) | – |
| Nc1c(C(=O)N/N=C/c2ccccc2Cl)oc2nc(-c3ccccc3)cc(-c3ccco3)c12 | 51.3% (active) | 69.2 |
| COc1ccc(OC)c(/C=N/NC(=O)CNC(=O)c2cccc3ccccc23)c1 | -1.3% (inactive) | – |
| CCCN(CCC)Cc1cc2ccccc2c2c1COC2 | 1.9% (inactive) | – |
| Cn1cc(/C=N/NC(=O)c2cc3cc(Br)ccc3o2)c2ccccc21 | 4.4% (inactive) | – |
| O=C(CN(Cc1ccc(F)cc1)C(=O)CNS(=O)(=O)c1ccc(F)cc1)NCc1ccco1 | 1.3% (inactive) | – |
| C#CCSc1nc(-c2ccccc2)cc(C(F)(F)F)c1C#N | -0.2% (inactive) | – |
| Oc1c(Br)cc(/C=N/n2c(-c3ccccc3)n[nH]c2=S)c(Br)c1O | 63.4% (active) | – |
| COCCN(C(=O)Nc1ccc(OC)cc1OC)C1CCN(C(C)C)CC1 | -0.7% (inactive) | – |
| CCN(CC)c1ccc(/C=C2/SC(=O)N(C(C)C)C2=O)o1 | 2.5% (inactive) | – |
| COc1cccc(NC(=O)CCc2nnc3ccc(NCc4ccco4)nn23)c1 | 1.7% (inactive) | – |
| COc1ccc(C(=O)Nc2cccc(/C=C(\CCC(=O)O)c3nc4ccccc4s3)c2)cc1 | 59.2% (active) | – |
| COc1cc2nc(CN3CCN(C(c4ccccc4)c4ccccc4)CC3)[nH]c(=O)c2cc1OC | 2.2% (inactive) | – |

| Structure (SMILES) | inhibition (at 20 µM) | inhibition [1] [%] |
| --- | --- | --- |
| COc1ccc(/C=C2/SC(c3ccc(C)cc3)=NC2=O)cc1OC | 0.3% (inactive) | – |
| Cc1ccc(/C=C(\C#N)C(=O)NC(C)c2ccccc2)o1 (stereo not drawn) | 0.2% (inactive) | – |
| COc1ccc(/C=C2\C(=O)NC(=S)N2C(=O)c2ccc(F)cc2)cc1 | 70.6% (active) | 59.8 |
| O=C1N=C(N2CCN(c3ccccc3)CC2)S/C1=C\c1ccco1 | 0.9% (inactive) | – |
| O=C(/C=C/Nc1cccc(F)c1)c1ccco1 | 1.5% (inactive) | – |
| COC(=O)N=Nc1c(O)[nH]c2ccc(Br)cc12 | -0.3% (inactive) | – |
| CC1(C)NC(=O)N(CC(O)CN(Cc2ccccc2)Cc2ccccc2)C1=O (stereo not drawn) | 0.1% (inactive) | – |
| O=C(O)CS(=O)CC(=O)Nc1cccc(C(F)(F)F)c1 (stereo not drawn) | 0.3% (inactive) | – |
| Cn1c(=O)c2[nH]c(Nc3ccccc3)nc2n(C)c1=O | -0.7% (inactive) | – |
| COc1ccc(-c2csc(NC(=O)c3ccccc3S(C)(=O)=O)n2)cc1 | 0.4% (inactive) | – |
| Cc1cccc(C)c1NC(=O)CN(C)C(=O)c1ccccc1C(=O)N(C)Cc1ccccc1 | -1.3% (inactive) | – |
| Cc1ccc(S(=O)(=O)Nc2nc(-c3ccccc3)cs2)cc1 | 6.9% (inactive) | – |
| CCOC(=O)c1cc2c(=O)n3cccc(C)c3nc2n(Cc2ccccc2Cl)c1=N | -3.9% (inactive) | – |
| CSc1nc(-c2ccc(C)cc2)[nH]c1S(=O)(=O)c1ccccc1 | -0.2% (inactive) | – |
| CCCCC/S(CC1CC1(Cl)Cl)=N\S(=O)(=O)c1ccc(C)cc1 (stereo not drawn) | 0.9% (inactive) | – |
| CCSc1nnc(-c2cccs2)o1 | 1.8% (inactive) | – |
| COc1cc(/C=C2/C(=O)NN(c3cccc(Cl)c3)C2=O)cc(OC)c1O | 104% (active) | 80.5 |
| Oc1ccccc1/C=N/n1c(-c2ccccc2)n[nH]c1=S | 0.3% (inactive) | – |
| Cc1ccc(S(=O)(=O)N(CC(=O)Nc2ccccc2C(=O)O)c2cccc(Cl)c2C)cc1 | 52% (active) | – |
| CCc1ccccc1N(C(=O)CCC(=O)Nc1cc(C)on1)C(C(=O)NC1CCCC1)c1ccco1 (stereo not drawn) | 0.8% (inactive) | – |
| CSC1=NSC2=NC(=O)/C(=C/c3coc4ccccc4c3=O)C(=N)N12 | 91.2% (active) | – |
